Screening data (PubChem BioAssay)
Avidin fluor = avidin bead compound fluorescence profile; fluorescence (KMESF) at 10 µM; actives 0.38% (n = 220,000); AID 1775; Avidin beads, compound fluorescence 488/530 nm, flow cytometry; active compounds read high; in the data active = fluorescence above about 47
GSH bead fluor = GSH bead compound fluorescence profile. GSH beads flow cytometry, compound fluorescence 488/530 nm; active compounds read high. fluorescence (KMESF) at 10 µM. actives 0.25% (n = 190,000). AID 1776; in the data active = fluorescence above about 89;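 also: glutathione beads carrying GST-tagged Bcl family fusion proteins plus one bare bead set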
RGS8-Gao = human RGS8-Galphao interaction regulation; actives 0.34% (n = 220,000); multiplexed bead flow cytometry, RGS8-Galphao binding; actives lie on both sides; response (percent of control binding), % at 10 µM; P09471; in the data active = response below about 60% or above about 140%; inactive = in between;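 also: Galphao activated as the GDP aluminium fluoride complex binding bead-coupled RGS8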
RGS7-Gao reg = human RGS7-Galphao interaction regulation. Multiplexed bead flow cytometry, RGS7-Galphao binding; actives lie on both sides. AID 1439. P09471. actives 0.35% (n = 220,000). binding response (% of control), % at 10 µM; in the data active = binding response below about 49% or above about 150%; inconclusive = no clear call, values can overlap the other calls; inactive = in between;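 also: fluorescent Galphao held in activated GDP-AlF4 state binding bead-coupled RGS7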
RGS16-Gao HTS = RGS16-Galphao interaction regulator (human). bead-based flow cytometry RGS16-Galphao binding, fluorescence; actives lie on both sides. O15492+P09471. AID 1441. actives 0.38% (n = 220,000). binding response (% of control), % at 10 µM;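 also: Galphao activated by GDP with aluminum fluoride before binding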
RGS4-Gao reg = human RGS4-Galphao interaction regulation; P09471; Multiplexed bead flow cytometry, RGS4-Galphao binding; actives lie on both sides; binding response (% of control), % at 10 µM; actives 0.33% (n = 220,000); in the data active = binding response below about 49% or above about 150%; inactive = in between;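 also: fluorescent Galphao activated with aluminum fluoride binding bead-coupled RGS4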
RGS-Gao = regulators of human RGS4-Galphao interaction; shares compounds with RGS16-Gao HTS; multiplexed bead flow cytometry, RGS–Galpha-o binding; RGS4–Galpha-o binding response, % at 10 µM; actives 99% (n = 1,600);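 also: fluorescently labeled Galpha-o bound to GDP with aluminium fluoride binding biotinylated RGS beads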
Avidin counter = biotin-avidin bead binding disruption counter-screen; shares compounds with RGS16-Gao HTS; streptavidin beads, fluorescein-biotin binding, flow cytometry; inhibition, % at 10 µM; 1,700 tested, under 10 active;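 active = inhibition above 50%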;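 also: median green fluorescence of gated singlet beads compared with DMSO control wells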
RGS8-Gao single = confirmation of regulators of human RGS8-Galphao interaction; AID 1836; bead-based flow cytometry RGS8-Galphao binding, fluorescence; actives lie on both sides; binding response (% of control), % at 10 µM; actives 3% (n = 1,700); shares compounds with RGS16-Gao HTS; in the data active = binding response below about 72% or above about 130%; inactive = in between;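 also: Galphao activated as GDP AlF4 complex before binding bead RGS8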
RGS7-Gao single = confirmation of regulators of human RGS7-Galphao interaction; shares compounds with RGS16-Gao HTS; bead-based flow cytometry RGS7-Galphao binding; actives lie on both sides; response (percent of control binding), % at 10 µM; actives 7.8% (n = 1,700); in the data active = response below about 75% or above about 130%; inactive = in between;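 also: fluorescent Galphao activated with GDP and aluminum fluoride binding bead-coupled RGS7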
RGS16-Gao conf = confirmation of regulators of human RGS16-Galphao interaction; shares compounds with RGS16-Gao HTS; response (% of control binding), % at 10 µM; bead-based flow cytometry, RGS16-Galphao binding; actives lie on both sides; actives 4% (n = 1,700); AID 1838; in the data active = response below about 74% or above about 130%; inactive = in between;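 also: Galphao activated as the GDP aluminium fluoride complex binding bead-coupled RGS16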
RGS4-Gao confirm = confirmation of regulators of human RGS4-Galphao interaction. shares compounds with RGS16-Gao HTS. RGS4-Galphao binding, multiplexed bead flow cytometry; actives lie on both sides. binding response (% of control), % at 10 µM. actives 4% (n = 1,700); in the data active = binding response below about 74% or above about 130%; inactive = in between
RGS19-Gao single = RGS19-Galphao interaction regulation, single point confirmation. shares compounds with RGS16-Gao HTS. bead-based flow cytometry RGS19-Galphao binding; actives lie on both sides. response (percent of control binding), % at 10 µM. actives 5% (n = 1,700). AID 1841; in the data active = response below about 50% or above about 160%; inactive = in between
Target sequence (P09471 whole entry, looked up): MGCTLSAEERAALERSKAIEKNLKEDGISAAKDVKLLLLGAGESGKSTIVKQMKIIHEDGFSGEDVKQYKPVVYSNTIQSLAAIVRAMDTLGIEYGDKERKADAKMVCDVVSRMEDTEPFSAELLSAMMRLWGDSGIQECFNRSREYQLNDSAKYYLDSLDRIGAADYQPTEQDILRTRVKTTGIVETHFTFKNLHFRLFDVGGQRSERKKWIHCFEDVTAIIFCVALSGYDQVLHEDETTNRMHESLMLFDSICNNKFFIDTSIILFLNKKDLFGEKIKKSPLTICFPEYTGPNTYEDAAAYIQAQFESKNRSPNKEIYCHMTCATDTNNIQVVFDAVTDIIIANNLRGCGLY
Target sequence (P49795 whole entry, looked up): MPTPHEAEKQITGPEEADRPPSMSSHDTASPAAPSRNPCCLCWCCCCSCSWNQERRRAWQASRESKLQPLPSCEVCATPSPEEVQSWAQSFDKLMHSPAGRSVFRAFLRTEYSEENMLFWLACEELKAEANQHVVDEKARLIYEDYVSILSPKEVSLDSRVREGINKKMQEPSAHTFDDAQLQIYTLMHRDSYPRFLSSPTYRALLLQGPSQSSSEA
A number is an active result; n = inactive; u = inconclusive; x = not tested or not shown; [ ] = remark or other dose. Most compounds without a hit are left out; they make up all but 1.2% or so of the library. Unless noted, no rule for the calls is given here.

SMILES | Avidin fluor | GSH bead fluor | RGS8-Gao | RGS7-Gao reg | RGS16-Gao HTS | RGS4-Gao reg | RGS-Gao | Avidin counter | RGS8-Gao single | RGS7-Gao single | RGS16-Gao conf | RGS4-Gao confirm | RGS19-Gao single
Cc1cc(C)c2c(N)c(C(=O)NCC3CCCCC3)sc2n1 | n | n | n | n | n | n | x | x | x | x | x | x | x
O=C(CCN1CCOCC1)NNC(=O)/C(=C/c1ccccc1)NC(=O)c1ccccc1 | n | n | n | n | n | 43 | x | n | n | n | n | n | n
Cn1c(=O)c(Oc2ccc(Cl)cc2)c(O)c2ccccc21 | n | n | n | n | n | n | x | x | x | x | x | x | x
CCc1nnc(NC(=O)c2cccc(S(=O)(=O)N3CCc4ccccc43)c2)s1 | n | n | 19 | 23 | 3.0 | 28 | x | n | n | n | n | n | n
Cc1ccc(OCC(=O)N/N=C/C=C/c2ccco2)cc1C | n | n | 60 | n | 3.6 | n | 67 | n | n | n | n | n | n
CCOC(=O)N1CCN(C(=O)Cn2nc(-c3ccc(Cl)cc3)ccc2=O)CC1 | n | n | n | n | n | n | x | x | x | x | x | x | x
Cc1c(N2CCCC2)cc2c(c1NC(=O)c1ccccc1Cl)C(C)(C)CC2(C)C | n | x | n | u | n | 156[activator] | x | n | n | n | n | n | n
CCOC(=O)c1sc(NC(=O)Nc2ccc(F)cc2)nc1C | n | n | n | n | 25 | n | 91 | n | n | n | n | n | n
CCCC(=O)NCn1nnc(-c2ccc(Cl)cc2)n1 | 50 | n | n | 295.2[activator] | 273.4[activator] | 346.2[activator] | x | n | n | n | n | n | n
Cc1ccc(SCc2nc3ncccn3c2Br)cc1 | 75 | x | x | x | x | x | x | n | n | n | n | n | n
CCN1C(=O)S/C(=C/c2cn(C)c3ccccc23)C1=O | n | n | n | n | n | n | x | x | x | x | x | x | x
O=C(NCC(=O)N1CC(O)CC1C(=O)N1CC(O)CC1C(=O)OCc1ccccc1)OCc1ccccc1 (stereo unspecified) | n | n | n | n | n | n | x | x | x | x | x | x | x
COc1ccc(NC(=O)CSc2nc(-c3ccc(C)cc3)cc(C(F)(F)F)c2C#N)cc1 | n | n | n | n | n | n | x | x | x | x | x | x | x
COC(=O)c1ccc2c(=O)[nH]c(CSc3nnc(C(F)(F)F)n3C)nc2c1 | n | n | n | n | 16 | n | 90 | n | n | n | n | n | n
CCOC(=O)c1c(N)sc(C(=O)OCCOC)c1C | n | n | n | u | n | n | x | x | x | x | x | x | x
COc1ccc(C2C(C#N)=C(N)Oc3c2sc2nc(C)cc(C)c32)cc1 (stereo unspecified) | 89 | n | n | n | 187[activator] | n | 121 | n | n | n | n | n | n
NC(=O)c1ccc(NC(=O)c2cnc3ccccc3n2)cc1 | n | x | n | u | n | n | x | x | x | x | x | x | x
COc1ccc(C(=O)c2ccc(OC)c(Br)c2)cc1Br | n | n | n | n | 254[activator] | n | 120 | n | n | n | n | n | n
CN(C)S(=O)(=O)c1cc(NC(=O)COC(=O)Cc2ccc(Br)cc2)ccc1Cl | n | n | 56.5 | n | 12.4 | n | 77.8 | n | n | n | n | n | n
